Results filed as inconclusive are left out. The source made the active and inactive calls. How the source made its calls: active means hit-call score of the fitted dose curve at least 0.9, where 1 is the maximum; inconclusive means response in the unintended direction; inactive means score below 0.9.

This experiment can be described thus: ACEA_ER_80hr: ACEA Biosciences xCELLigence Real-Time Cell Analysis on Estrogen Receptor Agonism for Proliferation (AID 2282667). The following applies: T47D proliferation, impedance (xCELLigence), 80 h. The protocol: ACEA_ER is a cell-based, single-readout assay that uses T47D, a human breast cell line, with measurements taken at 80 hours after chemical dosing in a 96-well plate, although TO2 (mc0.srcf) used a 384-well plate. Differences in plate size can be ignored given data normalization.ACEA_ER_80hr is one of two assay component(s) measured or calculated from the ACEA_ER assay. It is designed to make measurements of real-time cell-growth kinetics, a form of growth reporter, as detected with electrical impedance signals by Real-Time Cell Electrode Sensor (RT-CES) technology.Data from the assay component ACEA_ER_80hr was analyzed into 1 assay endpoint. This assay endpoint, ACEA_ER_80hr_Positive, was analyzed in the positive analysis fitting direction relative to DMSO as the negative control and baseline of activity. Using a type of growth reporter, measures of the cells for gain-of-signal activity can be used to understand the signaling at the pathway-level as they relate to the gene ESR1. Furthermore, this assay endpoint can be referred to as a primary readout, because this assay has produced multiple assay endpoints where this one serves a signaling function. To generalize the intended target to other relatable targets, this assay endpoint is annotated to the nuclear receptor intended target family, where the subfamily is steroidal.
The xCELLigence system Multi-E-Plate stations were used to measure the time-dependent response to chemicals. Each compound was tested in an eight-point, 1:4 serial dilution series starting at a maximum final concentration of 100 uM. A maximum starting concentration of 0.5% DMSO was present in the 100 uM chemical samples and was diluted along with the test article dilution series. The screen was performed in biological duplicate using two separate, 96-well, E-Plates 96 for each dilution series (n = 2). Positive controls (MG132 and E2) and a negative control (assay media) were tested in quadruplicate on each testing plate. […] Reference compounds were tested with 8 concentrations with 1:5 serial dilutions. All screening was carried out by ACEA Biosciences, Inc. (San Diego, CA). T-47D cells purchased from ATCC were maintained in RPMI1640 media supplemented with 10% characterized fetal bovine serum (FBS). […] Cells were then detached and seeded in E-Plates 96 in assay medium. After overnight monitoring of growth once every hour, compounds were added to […] cells and remained in the medium until the end of the experiment. Cellular responses were then recorded once every 5 min for the first 5 h, and once every hour for an additional 100 h.
In the case of `C[Si](Cl)(Cl)CCC(F)(F)C(F)(F)C(F)(F)C(F)(F)C(F)(F)C(F)(F)F`, the outcome was inactive.
On the same count and under the same terms, the same measure for `CCN(CCO)S(=O)(=O)C(F)(F)C(F)(F)C(F)(F)C(F)(F)C(F)(F)C(F)(F)C(F)(F)C(F)(F)F`: “inactive”.
Still for that read-out and setting: the same measure for `Cc1cc(O)c(C(C)(C)C)cc1C(C)(C)C`: “inactive”; for `CN(N=O)C(=O)N[C@@H]1[C@@H](O)[C@H](O)[C@@H](CO)O[C@@H]1O`: “inactive”.
Take `Brc1nc2ccccc2s1`: the AC50 was 40.8 nM (active).
In the case of `FC(F)(F)C(F)(F)C(F)(F)C(F)(F)C(F)(F)C(F)(F)C(F)(F)CCI`, the compound was classed as inactive.
`COC(=O)c1ccc(C=O)cc1`: the compound was classed as inactive.
Still for that read-out and setting: the same measure for `OCCCc1cccnc1`: “inactive”.
As for `CSc1ccc(O)cc1C`, the compound was classed as inactive.
Regarding `N#Cc1ccccc1O`, the compound was called inactive.
Turning to `CC(=O)c1ccccc1N`, the result was inactive.
The same measure, in the same setting: the same measure for `F[Si-2](F)(F)(F)(F)F`: “inactive”.
The same measure, in the same setting: the same measure for `O=C=Nc1cccc2c(N=C=O)cccc12`: “inactive”; for `CCN(CC)c1ccc2c(c1)Oc1cc(N(CC)CC)ccc1C21OC(=O)c2ccccc21`: “inactive”; for `O=C(F)C1(F)C(F)(F)C(F)(F)C(F)(F)C(F)(F)C1(F)F`: “inactive”.
`CCOC(OCC)OCC`: the outcome was inactive.
The same measure, in the same setting: then `CC(C)OC=O`, with “inactive”.
For `CC(O)C#CC(C)O` (stereo not given), the result was inactive.
For the compound `NC(=O)C(F)(F)C(F)(F)C(F)(F)C(F)(F)C(N)=O`, the outcome was inactive.
As to `O=C(Cl)C(F)(F)C(F)(F)C(F)(F)C(F)(F)C(F)(F)C(F)(F)C(F)(F)F`, the AC50 is 19700 nM (active).
`NCC(F)(F)C(F)(F)C(F)(F)C(F)(F)C(F)(F)C(F)(F)F`: the result was inactive.
Take `O=S(=O)(OCC(F)(F)F)C(F)(F)C(F)(F)C(F)(F)C(F)(F)F`: the outcome was inactive.
Still for that read-out and setting: then `O=c1cccc[nH]1`, with “inactive”; and `N#CCCOCCC#N`, with “inactive”; and `C#CC(O)CCC` (stereo not given), with “inactive”.
With `NCC(F)(F)C(F)(F)C(F)(F)C(F)(F)C(F)(F)C(F)(F)C(F)(F)C(F)(F)F`, the call was inactive.
On the same count and under the same terms, the same measure for `CCCCCCCCCCCC(=O)Cl`: “inactive”.
On to `O=C(c1ccccc1)c1ccc(O)cc1O`, for which the AC50 is 1880 nM (active).
For `CC(C)OC(=O)COc1ccc(Cl)cc1Cl`, the outcome was inactive.
Regarding `C=CC(=O)OCCC(F)(F)C(F)(F)C(F)(F)C(F)(F)F`, the AC50 is 17100 nM (active).
Consider `OCC(F)(F)C(F)(F)C(F)(F)C(F)(F)C(F)(F)C(F)(F)C(F)(F)C(F)(F)CO`, for which the AC50 is 188 nM (active).
In the case of `Cc1cnccn1`, the compound was classed as inactive.
The same measure, in the same setting: the same measure for `CCCCCC/C=C/CCCCCCCC(=O)O`: “inactive”; for `OCCC(O)CO` (stereo not given): “inactive”.
As for `OCC(F)(F)C(F)(F)C(F)(F)C(F)(F)C(F)(F)C(F)(F)CO`, the AC50 was 291 nM (active).
As to `CCN=C1C=CC(=C(c2ccc(N(CC)CC)cc2)c2ccc(N(CC)CC)cc2)c2ccccc21`, the call was inactive.
On the same count and under the same terms, then `CC1CCCCC1`, with “inactive”.
As to `CCCCCCCCCCCCCC[P+](CCCC)(CCCC)CCCC`, the AC50 is 20.3 nM (active).
On to `C=C(C)CCCC`, for which the compound was called inactive.
The same measure, in the same setting: then `Nc1cccnc1N`, with “inactive”.

By AC50 is commonly meant the midpoint of the concentration-response curve, whichever way the signal moves.

For the origin of these results see PubChem BioAssay (EPA / NIEHS).
